Results from PubChem BioAssay AID1159580 (chemical genetic matrix, 2015).
“And” between values parts separate entries of the source, which are not always exact repeats. Equal values may be shown once. Hit rate of the full screen: of about 5,500 compounds, about 2,000 (36%) were called active. Roughly 18% stayed inconclusive and do not appear here. Rule as the data show it: active = normalized growth mostly below about 0.91 (no sharp cut-off); inconclusive = no clear call, values can overlap the other calls; inactive = mostly above about 0.92. Some of the results follow.

Experiment: chemical genetic growth profiling, strain panel (AID 1159580);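 also: tested at 20 µM; growth read once vehicle control cultures reached saturation at 30 °C; 1 = growth at the plate median or of vehicle wells; lower values mean less growth of the strain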
Details: S. cerevisiae deletion strains, growth OD

Measured: normalized growth

Cc1cccc(C)c1OCC(C)N (stereo not drawn)
inactive: locus YAL013W, strain DEP1, active compounds read low 0.993 | locus YAL021C, strain ccr4, active compounds read low 0.986 | locus YAL026C, strain drs2, active compounds read low 1.01 | locus YAL030W, strain snc1, active compounds read low 1 | locus YAL040C, strain CLN3, active compounds read low 0.998 | locus YBL061C, strain skt5, active compounds read low 1 | locus YBR009C, strain hhf1, active compounds read low 1.01 | locus YBR021W, strain FUR4, active compounds read low 0.997 | locus YBR023C, strain chs3, active compounds read low 1 | locus YBR171W, strain sec66, active compounds read low 1.02 | locus YBR229C, strain ROT2, active compounds read low 0.998 | locus YBR231C, strain swc5, active compounds read low 1.02 | locus YBR279W, strain paf1, active compounds read low 1.01 | locus YCL011C, strain gbp2, active compounds read low 1 | locus YCL016C, strain dcc1, active compounds read low 1.01 | locus YCL029C, strain bik1, active compounds read low 0.987 | locus YCL061C, strain MRC1 (second series), active compounds read low 0.997 | locus YCL061C, strain MRC1, active compounds read low 1.01 | locus YCL069W, strain vba3, active compounds read low 1.01 | locus YCR088W, strain abp1, active compounds read low 1 | locus YDL005C, strain med2, active compounds read low 1.01 | locus YDL035C, strain GPR1, active compounds read low 1 | locus YDL040C, strain nat1, active compounds read low 1.01 | locus YDL074C, strain BRE1, active compounds read low 1.05 | locus YDL101C, strain DUN1, active compounds read low 1.02 | locus YDL134C, strain PPH21, active compounds read low 0.983 | locus YDL185W, strain tfp1, active compounds read low 0.95 | locus YDL192W, strain arf1, active compounds read low 0.991 | locus YDR001C, strain nth1, active compounds read low 1 | locus YDR069C, strain doa4, active compounds read low 1.01 | locus YDR101C, strain arx1, active compounds read low 0.996 | locus YDR137W, strain rgp1, active compounds read low 1.01 | locus YDR159W, strain sac3, active compounds read low 1.01 | locus YDR162C, strain NBP2, active compounds read low 0.979 | locus YDR195W, strain ref2 0.998 | locus YDR297W, strain sur2, active compounds read low 1.01 | locus YDR318W, strain mcm21, active compounds read low 0.99 | locus YDR334W, strain swr1, active compounds read low 1.01 | locus YDR335W, strain msn5, active compounds read low 1.01 | locus YDR363W, strain ESC2, active compounds read low 0.97 | locus YDR388W, active compounds read low 1.01 | locus YDR392W, strain spt3, active compounds read low 1.01 | locus YDR502C, strain sam2, active compounds read low 1 | locus YEL003W, strain gim4, active compounds read low 1.01 | locus YEL037C, strain rad23, active compounds read low 0.992 | locus YEL061C, strain CIN8 (second series), active compounds read low 1 | locus YEL061C, strain CIN8, active compounds read low 0.991 | locus YER002W, strain NOP16, active compounds read low 1.01 | locus YER015W, strain faa2, active compounds read low 1.02 | locus YER016W, strain bim1, active compounds read low 1.01 | locus YER110C, active compounds read low 0.98 | locus YER111C, strain swi4, active compounds read low 1.02 | locus YER155C, strain BEM2 (second series), active compounds read low 1.02 | locus YER155C, strain BEM2, active compounds read low 0.999 | locus YER167W, strain BCK2, active compounds read low 1.01 | locus YFR010W, strain ubp6, active compounds read low 1.02 | locus YGL078C, strain dbp3, active compounds read low 0.977 | locus YGL086W, strain mad1, active compounds read low 1.01 | locus YGL167C, strain pmr1, active compounds read low 1 | locus YGL173C, strain kem1, active compounds read low 1.02 | locus YGL227W, strain vid30, active compounds read low 1.01 | locus YGL240W, strain doc1, active compounds read low 1.02 | locus YGL248W, strain PDE1, active compounds read low 1.01 | locus YGL253W, strain hxk2, active compounds read low 1.01 | locus YGR135W, strain pre9, active compounds read low 0.975 | locus YGR252W, strain gcn5, active compounds read low 1.01 | locus YHR013C, strain ard1, active compounds read low 1.01 | locus YHR027C, strain rpn1, active compounds read low 1.01 | locus YHR030C, strain SLT2, active compounds read low 0.977 and 0.988 | locus YHR079C, strain IRE1 (second series), active compounds read low 0.983 | locus YHR079C, strain IRE1, active compounds read low 0.994 | locus YHR094C, strain hxt1, active compounds read low 0.999 | locus YHR129C, strain ARP1, active compounds read low 0.999 | locus YHR142W, strain chs7, active compounds read low 1 | locus YHR200W, strain rpn10, active compounds read low 0.973 | locus YIL066C, strain RNR3, active compounds read low 1.01 | locus YIL073C, strain SPO22, active compounds read low 0.862 | locus YIL125W, strain kgd1, active compounds read low 0.995 | locus YIR030C, strain dcg1, active compounds read low 0.987 | locus YJL092W, strain hpr5, active compounds read low 1.01 | locus YJL095W, strain BCK1 (second series), active compounds read low 1 | locus YJL095W, strain BCK1, active compounds read low 1.05 and 0.977 | locus YJL115W, strain asf1, active compounds read low 1.01 | locus YJL129C, strain trk1, active compounds read low 1.02 | locus YJL134W, strain LCB3, active compounds read low 0.987 | locus YJL154C, strain vps35, active compounds read low 1.01 | locus YJL164C, strain tpk1, active compounds read low 1.01 | locus YJL166W, strain qcr8, active compounds read low 1 | locus YJL168C, strain set2, active compounds read low 0.997 | locus YJL187C, strain SWE1 (second series), active compounds read low 1.01 | locus YJL187C, strain SWE1, active compounds read low 1 | locus YJR043C, strain POL32, active compounds read low 1 | locus YJR066W, strain TOR1, active compounds read low 0.96
